Here are results for 31 molecules from PubChem BioAssay (NCATS).

The nature of experiment [1]: qHTS for Inhibitors of the Functional Ribonucleoprotein Complex (vRNP) of Lassa (LASV) Arenavirus: LASV Primary Screen - GLuc reporter signal (AID 1347082; calls by dose curve; tested in HEK293 reporter line; note: series mostly up to about 57 µM; nearly all actives have a fitted effect of over 60% in size). (qHTS replaces the single test concentration by a dilution series.)
Experiment [2] is described as follows: qHTS for Inhibitors of the Functional Ribonucleoprotein Complex (vRNP) of Lassa (LASV) Arenavirus: Viability assay - alamar blue signal for LASV Primary Screen (AID 1347083; calls by dose curve; tested in HEK293 reporter line; note: nearly all actives have a fitted effect of over 80% in size; note: potency is the fitted concentration of half-maximal effect).
Experiment [3] is described as follows: qHTS for Inhibitors of the Functional Ribonucleoprotein Complex (vRNP) of Lymphocytic Choriomeningitis Arenaviruses (LCMV): Viability assay - alamar blue signal for LCMV Primary Screen (AID 1347085; calls by dose curve; tested in HEK293 reporter line; note: nearly all actives have a fitted effect of over 80% in size; note: potency is the fitted concentration of half-maximal effect).
The target of experiment [4] is Nucleoprotein (Lymphocytic choriomeningitis virus (strain Armstrong)) (UniProt P09992). Nature of the experiment: qHTS for Inhibitors of the Functional Ribonucleoprotein Complex (vRNP) of Lymphocytic Choriomeningitis Arenaviruses (LCMV): LCMV Primary Screen - GLuc reporter signal (AID 1347086). Note: series mostly up to about 57 µM; nearly all actives have a fitted effect of over 70% in size.

Records with an inconclusive call do not appear. Activity calls are given as the source filed them. Unless noted, calls come from the whole dose curve.

Sequence of Nucleoprotein (Lymphocytic choriomeningitis virus (strain Armstrong)) (P09992 whole entry, looked up): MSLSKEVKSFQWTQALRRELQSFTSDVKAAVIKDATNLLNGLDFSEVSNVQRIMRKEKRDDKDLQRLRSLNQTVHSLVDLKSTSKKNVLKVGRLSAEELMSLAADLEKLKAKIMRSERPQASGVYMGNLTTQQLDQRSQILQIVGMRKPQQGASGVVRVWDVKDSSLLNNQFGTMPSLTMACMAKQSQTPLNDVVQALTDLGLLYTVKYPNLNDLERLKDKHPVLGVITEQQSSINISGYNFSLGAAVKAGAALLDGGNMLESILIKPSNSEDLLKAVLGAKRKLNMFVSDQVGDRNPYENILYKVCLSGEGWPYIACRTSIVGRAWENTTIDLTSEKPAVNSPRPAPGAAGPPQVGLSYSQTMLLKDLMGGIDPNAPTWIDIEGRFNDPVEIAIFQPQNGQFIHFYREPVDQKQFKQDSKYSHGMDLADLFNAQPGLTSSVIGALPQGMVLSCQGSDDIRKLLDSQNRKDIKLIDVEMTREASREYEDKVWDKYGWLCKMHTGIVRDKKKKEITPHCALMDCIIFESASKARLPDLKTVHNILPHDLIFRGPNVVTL

In the case of `COc1cc2ncnc(Nc3ccc(F)c(Cl)c3)c2cc1OCCCN1CCOCC1`, the Potency entry in experiment [1] was “inactive”. Besides, the Potency is 2220 nM (active) in experiment [2] and 1110 nM (active) in experiment [3].
On to `CCc1ccc(CCOc2ccc(CC3SC(=O)NC3=O)cc2)nc1` (stereo unspecified), for which the Potency result in experiment [1], in experiment [2], in experiment [3] and in experiment [4] was “inactive” throughout.
As to `CCCNCC(O)COc1ccccc1C(=O)CCc1ccccc1` (stereo unspecified), the Potency entry in experiment [1], in experiment [2], in experiment [3] and in experiment [4] was “inactive” each time.
On to `CCN(CC)CCNC(=O)c1cc(Cl)c(N)cc1OC`, for which the Potency entry in experiment [1], in experiment [2], in experiment [3] and in experiment [4] was “inactive” each time.
Consider `OC(CCN1CCCC1)(c1ccccc1)C1CCCCC1` (stereo unspecified), for which the Potency entry in experiment [1], in experiment [2], in experiment [3] and in experiment [4] was “inactive” in each case.
On to `NC(=Nc1ccccc1)Nc1ccccc1`, for which the Potency result in experiment [1], in experiment [2], in experiment [3] and in experiment [4] was “inactive” in each case.
For the molecule `COC(=O)Nc1nc2ccc(C(=O)c3cccs3)cc2[nH]1`, the Potency result in experiment [1] was “inactive”. For the same molecule, the Potency in experiment [2] was 54.4 nM (active); in experiment [3], 27.3 nM (active).
On to `CC(=O)O[C@@]12CO[C@@H]1C[C@H](O)[C@@]1(C)C(=O)[C@H](O)C3=C(C)[C@@H](OC(=O)[C@H](O)[C@@H](NC(=O)OC(C)(C)C)c4ccccc4)C[C@@](O)([C@@H](OC(=O)c4ccccc4)[C@H]21)C3(C)C`, for which the Potency result in experiment [1], in experiment [2] and in experiment [3] was “inactive” throughout.
Consider `COc1cc2nc(N(C)CCCNC(=O)C3CCCO3)nc(N)c2cc1OC` (stereo unspecified), for which the Potency entry in experiment [1], in experiment [2], in experiment [3] and in experiment [4] was “inactive” in each case.
With `CCCN(CCC)S(=O)(=O)c1ccc(C(=O)O)cc1`, the Potency entry in experiment [1], in experiment [2], in experiment [3] and in experiment [4] was “inactive” in each case.
Consider `CCOC(=O)Nc1ccc2c(c1)N(C(=O)CCN1CCOCC1)c1ccccc1S2`, for which the Potency entry in experiment [1], in experiment [2], in experiment [3] and in experiment [4] was “inactive” throughout.
`C[C@@H](O)[C@H]1C(=O)N2C(C(=O)O)=C(S[C@@H]3CN[C@H](CNS(N)(=O)=O)C3)[C@H](C)[C@H]12`: the Potency result in experiment [1], in experiment [2], in experiment [3] and in experiment [4] was “inactive” each time.
In the case of `CCCCC1=NC2(CCCC2)C(=O)N1Cc1ccc(-c2ccccc2-c2nn[nH]n2)cc1`, the Potency entry in experiment [1], in experiment [2], in experiment [3] and in experiment [4] was “inactive” each time.
Take `COC(=O)CCc1ccc(OCC(O)CNC(C)C)cc1` (stereo unspecified): the Potency result in experiment [1], in experiment [2], in experiment [3] and in experiment [4] was “inactive” throughout.
`O=C1Nc2ccc(Cl)cc2[C@@](C#CC2CC2)(C(F)(F)F)O1`: the Potency entry in experiment [1], in experiment [2], in experiment [3] and in experiment [4] was “inactive” each time.
`O=C(O)C1(C(=O)O)CCC1.[NH2-].[NH2-].[Pt+2]`: the Potency entry in experiment [1], in experiment [2], in experiment [3] and in experiment [4] was “inactive” each time.
As to `C[N+]1(C)CCC(OC(=O)C(O)(c2ccccc2)C2CCCC2)C1` (stereo unspecified), the Potency entry in experiment [1], in experiment [2], in experiment [3] and in experiment [4] was “inactive” throughout.
On to `NC(=O)OCC(COC(N)=O)c1ccccc1`, for which the Potency result in experiment [1], in experiment [2], in experiment [3] and in experiment [4] was “inactive” in each case.
Regarding `CCC(=O)O[C@H]1[C@H](O[C@@H]2[C@@H](C)[C@H](O[C@H]3C[C@@](C)(OC)[C@@H](O)[C@H](C)O3)[C@@H](C)C(=O)O[C@H](CC)[C@@](C)(O)[C@H](O)[C@@H](C)C(=O)[C@H](C)C[C@@]2(C)O)O[C@H](C)C[C@@H]1N(C)C`, the Potency result in experiment [1], in experiment [2], in experiment [3] and in experiment [4] was “inactive” in each case.
In the case of `CCOC(=O)N1CCC(=C2c3ccc(Cl)cc3CCc3cccnc32)CC1`, the Potency entry in experiment [1], in experiment [2], in experiment [3] and in experiment [4] was “inactive” throughout.
As to `O=c1c(O)c(-c2ccc(O)c(O)c2)oc2cc(O)cc(O)c12`, the Potency entry in experiment [1], in experiment [2], in experiment [3] and in experiment [4] was “inactive” throughout.
In the case of `Cc1c(O)cccc1C(=O)N[C@@H](CSc1ccccc1)[C@H](O)CN1C[C@H]2CCCC[C@H]2C[C@H]1C(=O)NC(C)(C)C`, the Potency result in experiment [1], in experiment [2], in experiment [3] and in experiment [4] was “inactive” throughout.
For the molecule `N=c1nc(N2CCCCC2)cc(N)n1O`, the Potency result in experiment [1], in experiment [2], in experiment [3] and in experiment [4] was “inactive” throughout.
Take `COc1ccc(-c2cc(=S)ss2)cc1`: the Potency entry in experiment [1], in experiment [2], in experiment [3] and in experiment [4] was “inactive” throughout.
As for `CC1Cc2ccccc2N1NC(=O)c1ccc(Cl)c(S(N)(=O)=O)c1` (stereo unspecified), the Potency entry in experiment [1], in experiment [2], in experiment [3] and in experiment [4] was “inactive” each time.
As for `CO/N=C1\CN(c2nc3c(cc2F)c(=O)c(C(=O)O)cn3C2CC2)CC1CN` (stereo unspecified), the Potency entry in experiment [1], in experiment [2], in experiment [3] and in experiment [4] was “inactive” throughout.
For `NS(=O)(=O)c1cc2c(cc1Cl)NC=NS2(=O)=O`, the Potency result in experiment [1], in experiment [2], in experiment [3] and in experiment [4] was “inactive” in each case.
With `Cc1cn[nH]c1`, the Potency result in experiment [1], in experiment [2], in experiment [3] and in experiment [4] was “inactive” throughout.
For `COc1cc2nc(N3CCN(C(=O)C4CCCO4)CC3)nc(N)c2cc1OC` (stereo unspecified), the Potency result in experiment [1], in experiment [2], in experiment [3] and in experiment [4] was “inactive” throughout.
On to `CC(C(=O)O)c1cccc(C(=O)c2ccccc2)c1` (stereo unspecified), for which the Potency result in experiment [1], in experiment [2], in experiment [3] and in experiment [4] was “inactive” each time.
For `O[C@@H](c1cc(C(F)(F)F)nc2c(C(F)(F)F)cccc12)[C@H]1CCCCN1`, the Potency result in experiment [1], in experiment [2], in experiment [3] and in experiment [4] was “inactive” in each case.
